High-throughput results as filed in PubChem BioAssay.
This is a sample that favours compounds with a hit; in the whole collection about 8.7% have one here.
Pf growth 48h: Primary qHTS for delayed death inhibitors of the malarial parasite plastid, 48 hour incubation. hit rate 5.9% among 310,000. Potency, µM (highest dose often 28.7 µM), without a hit: at the highest dose activity change, negative = inhibition, hits mostly inhibitors. AID 504832, 2011. P. falciparum luciferase growth in erythrocytes, 48 h
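Parasite viability was followed by luminescence of a genomically integrated firefly luciferase. Cultures held 0.1% parasitemia at 2% hematocrit (final), incubated under 5% CO2 at 37 C.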
Pf growth 96h: Primary qHTS for delayed death inhibitors of the malarial parasite plastid, 96 hour incubation. Potency, µM (highest dose often 28.7 µM), for inactives: top-dose activity change, negative = inhibition, usual class: inhibitors. hit rate 6.9% among 320,000. AID 504834, 2011. P. falciparum luciferase reporter growth, 96 h
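Readout is luminescence from an integrated firefly luciferase in P. falciparum. Red cells, 2% hematocrit and 0.05% parasitemia final, were cultured with compound through two parasite generations (96 hours) at 37 C, 5% CO2.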
VACV Venus inh: qHTS for Stage-Specific Inhibitors of Vaccinia Orthopoxvirus: Venus Reporter Primary qHTS | Vaccinia virus Venus reporter expression, fluorescence | Potency, µM (highest dose often 36.5 µM), for the others: at the top dose activity change, negative = inhibition, most hits filed as inhibitors | hit rate 0.46% among 330,000; calls by dose curve; tested in A549 cells; also: nearly all actives have a fitted effect of over 30% in size
Vaccinia mCherry: qHTS for Stage-Specific Inhibitors of Vaccinia Orthopoxvirus: mCherry Reporter Primary qHTS; Potency, µM (series often up to 36.5 µM), inactives show top-dose activity change, negative = inhibition, actives largely listed as inhibitors; Vaccinia virus mCherry reporter infection, fluorescence; hit rate 0.63% among 310,000; AID 720579, 2013; calls by dose curve; tested in A549 cells; also: nearly all actives have a fitted effect of over 35% in size
AMA1 RON2 block: qHTS for Inhibitors of AMA1-RON; Towards Development of Antimalarial Drug Lead: Primary Screen; Plasmodium falciparum AMA1 (3D7) - RON2 peptide interaction; AlphaScreen AMA1-biotinylated RON2 peptide binding; Potency, µM (series often up to 58.2 µM), inactives show at the top dose activity change, negative = inhibition, actives largely listed as inhibitors; hit rate 0.2% among 360,000; AID 720542, 2013;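 also: 0% = vehicle wells and -100% = peptide control; nearly all actives have a fitted effect of over 45% in size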
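AMA1 (3D7) with his tag at 25 nM final met compounds first, then biotinylated RON2 peptide at 25 nM; detection used donor plus acceptor beads, 10 µg/mL apiece, read by AlphaScreen after 30 min at room temperature.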
* hit, by the source's call; i = inactive; ? = inconclusive; / = no result given; [ ] = remark or other dose. Unless noted, calls follow the shape of the dose curve; as a rule, active = well fitted curve in the direction sought with a large enough effect; inconclusive = small, poorly fitted or top-dose-only effect, or another doubt; inactive = no such curve, though single readings can be large; an effect the other way counts as inactive or inconclusive. Unless noted, % is scaled to controls: 0 for no effect and ±100 for the full control effect; potency is read from the fitted curve at half-maximal effect.

SMILES	Pf growth 48h	Pf growth 96h	VACV Venus inh	Vaccinia mCherry	AMA1 RON2 block
Cc1ccc(C(C(=O)NCC2CCCO2)N(Cc2ccccc2)C(=O)c2ccc(-c3ccccc3)[nH]2)o1 (configuration not stated)	8.28µM*	?	?	?	-24.4%
O=C(Nc1ccncc1)c1ccc(Cl)c(Cl)c1	?	2.94µM*	-9.0%	-12.9%	1.8%
Cc1nc2cc(NC(=O)[C@@H]3C[C@@H](Sc4ccccn4)CN3Cc3cccc(F)c3)ccc2s1	/	/	7.9%	-4.9%	/
Cc1c(C(=O)N(Cc2ccc(Cl)cc2)C2CCS(=O)(=O)C2)oc2ccccc12 (configuration not stated)	13.1µM*	2.1%	-18.3%	-6.9%	-2.5%
O=C(NCCCc1nc2ccccc2[nH]1)c1ccc(F)cc1	13.0%	10.4µM*	-10.1%	i	-2.0%
CCN(C(=O)c1cc2c(=O)oc3ccc(C)cc3c2s1)c1ccccc1C	/	/	-2.7%	-2.3%	/
O=C(Cn1c(=O)n(-c2ccc(F)c(Cl)c2)c(=O)c2sc3ccccc3c21)NC1CCCC1	/	/	3.9%	-8.7%	/
CCOc1ccc(NC(=O)Nc2cccc(C(=O)O)c2)cc1	23.5%	31.4%	-18.0%	-15.0%	-7.6%
Cc1ccc2nc(SCC(=O)N3CCC4(CC3)CC4C(=O)Nc3ccc(F)c(F)c3)[nH]c2c1 (configuration not stated)	/	/	-8.2%	-6.4%	/
Cc1ccc(C)c(OCC(=O)N(Cc2ccccc2)c2c(N)n(Cc3ccccc3)c(=O)[nH]c2=O)c1	/	/	?	28.2µM*	-6.5%[11.6 µM]
COc1cccc(CNC(=O)Cn2cc3c(n2)-c2c(oc(C(=O)N4CCOCC4)c2C)CC3)c1	/	/	-11.4%	-14.0%	/
CCCCCn1c(CN2CCN(c3cccc(Cl)c3)CC2)nc2c1c(=O)[nH]c(=O)n2C	13.1µM*	?	/	/	-7.9%
O=S(=O)(c1ccc(Cl)cc1)N1CCN(Cc2ccc(O)c3ncccc23)CC1	1.85µM*	?	?	?	-50.0%
COc1ccc(Nc2cc(C)c3ccc(O)cc3n2)cc1	0.37µM*	?	/	/	-2.8%
Cc1[nH]c(=O)[nH]c(=O)c1/C=N/NC(=O)[C@H](CC(C)C)NC(=O)OC(C)(C)C	-13.1%	-28.6%	-3.6%	i	81.1%
CCc1ccc(O)c(-c2cc(C(=O)Nc3cccnc3)[nH]n2)c1	?	0.415µM*	-19.8%	?	104.0%
CCCCOc1cccc(C(=O)NC(=S)Nc2cccnc2)c1	27.1%	52.1%	-0.9%	?	2.1%
CCOC(=O)c1c(C)oc2ncnc(N3CCN(c4ccccc4)CC3)c12	/	/	-20.6%	-17.6%	/
COc1ccc(CC(=O)Nc2c3c(nn2-c2cccc(C)c2C)CS(=O)C3)cc1OC (configuration not stated)	15.8%	2.62µM*	-1.6%	-4.2%	20.3%
CCC(=O)Nc1nc2ccccc2n1Cc1ccc(Cl)cc1	?	106.1%	/	/	107.9%
CCOC(=O)c1ccc2c(c1)n(CCCS(=O)(=O)[O-])c(/C=C/c1ccc(Cl)cc1)[n+]2CC	9.28µM*	?	0.2%	-7.6%	3.7%
COc1cc2cc(C(c3nnnn3C3CCCC3)N3CCCCC3)c(=O)[nH]c2cc1OC (configuration not stated)	15.1%	20.9%	-3.9%	i	-27.0%
C#CCOCCOCCOCCNc1nc(N2CCN(C(=O)[C@H](Cc3ccc(O)cc3)n3cc([C@@H](N)CC(C)C)nn3)CC2)nc(N2CCN(C(=O)[C@H](Cc3ccc(O)cc3)n3cc([C@@H](N)CC(C)C)nn3)CC2)n1	9.28µM*	?	/	/	/
COc1ccccc1-n1c(SCC(=O)NCc2ccc3c(c2)OCO3)nc2cc([N+](=O)[O-])ccc21	?	?	-14.0%	i	?
COc1ccc(CN2C(=O)c3cccnc3C2Nc2ccc(OC)c(Cl)c2)cc1 (configuration not stated)	18.6%	/	/	/	-17.9%
SMILES	Pf growth 48h	Pf growth 96h	VACV Venus inh	Vaccinia mCherry	AMA1 RON2 block
CC(C)CC(=NNC(=O)c1ccncc1)c1cc(Cl)ccc1O	/	/	?	5.62µM*	67.3%
CC(C)(C)NC(=O)CSc1nc2ccc(NC(=O)CSc3nnnn3Cc3ccccc3)cc2s1	/	4.65µM*	?	?	41.4%
Cc1nc(N2CCOCC2)c2c(C(=O)Nc3cccc(C(F)(F)F)c3)c(C)oc2n1	/	/	-12.0%	i	/
CCc1ccc(-n2c(=O)c3c4c(sc3n(CC(=O)NC(C)CC)c2=O)CCCC4)cc1 (configuration not stated)	/	/	-4.3%	-4.3%	/
Brc1ccc(-c2nnc(-c3ccco3)o2)cc1	121.6%	372.5%	6.8%	i	7.5%
CCCSCCCNC(=O)CN1C(=O)COc2ccc(S(=O)(=O)N3CCCCCC3)cc21	/	/	-14.8%	-24.0%	/
COc1ccccc1NC(=O)C(Cc1ccccc1)NS(=O)(=O)c1ccc2c(c1)CCN2C(C)=O (configuration not stated)	/	/	-8.5%	-7.8%	/
O=C(N/N=C/c1ccncc1)c1cc(-c2ccc(Br)s2)[nH]n1	?	11.7µM*	-14.5%	-29.6%	7.1%
O=C(N/N=C/c1ccc(O)c(O)c1)c1cccc(S(=O)(=O)N2CCCCC2)c1	-23.0%	-16.7%	-0.7%	i	30.6%
CCC1NC(C(=O)O)Cc2c1[nH]c1ccccc21 (configuration not stated)	-21.3%	15.1%	0.7%	34.3%	11.4%
O=C(Nc1cccc(F)c1)N1CC=C(c2ccc(Cl)cc2)CC1	/	5.86µM*	?	i	-14.6%
Cc1cc2c(c(=O)n1Cc1ccco1)C(c1cccnc1)C(C#N)=C(N)O2 (configuration not stated)	0.0%	9.28µM*	/	/	3.0%
CCc1ccccc1NC(=S)N(CCN1CCOCC1)Cc1ccccc1F	-21.7%	10.4µM*	-6.1%	-19.6%	-11.8%
Clc1ccc2nc(-c3ccncc3)cc(-c3ccccc3)c2c1	9.2%	?	-18.2%	-19.3%	1.2%[2.32 µM]
CCC(C)c1ccc(NC(=S)NCCn2cc(Br)cn2)cc1 (configuration not stated)	?	?	-5.0%	i	-5.6%
Cc1cccc(NS(=O)(=O)c2cc(C(=O)OCC(=O)Nc3cc(C)on3)ccc2C)c1	-28.4%	?	/	/	48.4%
CNC(=O)c1ccc(NC(=O)COc2ccc(-c3nn(C)c(=O)c4ccccc34)cc2)cc1	/	/	0.0%	-17.8%	/
CN(Cc1cc(Br)cc(Br)c1N)C1CCCCC1	?	19µM*	-0.9%	-7.0%	/
